# Results filed as inconclusive are left out. A number with no mark means an inactive call. Active and inactive are the calls of the source. The call rests on the fitted dose curve; in most records, active means well fitted curve in the direction sought with a large enough effect; inconclusive means small, poorly fitted or top-dose-only effect, or another doubt; inactive means no such curve, though single readings can be large or run the other way.
# Test: Followup screen for small molecules that induce DNA re-replication in MCF 10A normal breast cells
# Details: MCF 10A DNA re-replication, Hoechst nuclear intensity, 48 h; series mostly up to 46.1 µM; re-replication activation: at the top concentration
# Source text: NIH Molecular Libraries Probe Production Network [MLPCN] NIH Chemical Genomics Center [NCGC] MLPCN Grant: Fast Track K99 CA136555 Assay Provider: Melvin DePamphilis, NICHD, NIH Assay Overview Eukaryotic cells normally restrict genome duplication to once per cell division. When this process is aberrant, DNA re-replication occurs when cells reinitiate DNA replication before the first round of replication is complete. DNA re-replication induces the DNA damage response, arrests cell proliferation, and triggers apoptosis. The cell cycle components cyclin A, Cdt-1, Cdc6 and geminin are critical regulators of this process and their misregulation results in DNA re-replication in normal and cancer cells. To identify compounds that induce re-replication in normal cells, an image-based assay was used to measure DNA content of nuclei, as detected by the fluorescent DNA binding dye, Hoechst. Cell nuclei were imaged by a fluorescence scanning plate imager and compounds that induce DNA re-replication were identified by the increase of nuclei with elevated fluorescence intensity.
# Assay Protocol Summary For screening, 250 cells in 5 uL/well were dispensed into black clear 1536-well plates (Aurora) using a solenoid-based dispenser. Following transfer of 23 nL compound or DMSO vehicle by a pin tool, the plates were incubated 48 hr at 37 C and 5% CO2. After addition of 1 uL/well Hoescht stain, the plates were incubated 40 min at 37 C, 5% CO2 and total intensity of fluorescent objects (nuclei) were enumerated by an Acumen Explorer Ex3 (TTP LabTech) fluorescence scanning plate imager (405 nm excitation, 500-530 nm emission). Keywords: NIH Roadmap, MLPCN, MLI, MLSMR, qHTS, NCGC, DNA replication, cancer
Compound,re-replication activation,Potency
CC(C)NP(=O)(NC(C)C)OP(=O)(NC(C)C)NC(C)C,-3.1%,–
NCC#Cc1ccccc1,14.6%,–
COc1cc([C@@H]2c3cc4c(cc3[C@H](O)[C@@H]3COC(=O)[C@H]23)OCO4)cc(OC)c1OC,–,26.8 nM (active)

# From PubChem BioAssay AID504809 (National Center for Advancing Translational Sciences (NCATS), 2011)
